Screens: PubChem, National Center for Advancing Translational Sciences (NCATS)
An excerpt weighted towards active compounds, which were near 2.4% of everything screened.
GLS inh = glutaminase GLS (human) inhibition; O94925; GLS enzymatic activity, qHTS titration; Potency, µM (top dose mostly 45.5 µM), without a hit: at the highest dose activity change, negative = inhibition, usual class: inhibitors; 410,000 compounds, 0.21% hits; AID 624170; also: % is scaled to controls: 0 for no effect and ±100 for the full control effect
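Read-out is an Amplex red fluorescence increase coupled through glutamate oxidase and HRP, measured before and after 30 min room-temperature incubation. hKGA is in 45 mM KH2PO4 (pH 8.2) with 0.02% Tween-20; glutamine added as 1mM solution.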
POLH inh = DNA polymerase eta (human) inhibition; Potency, µM (doses to about 114 µM), without a hit: top-dose activity change, negative = inhibition, actives largely listed as inhibitors; recombinant Pol eta, fluorescent DNA replication assay; Q9Y253; AID 588591; 390,000 compounds, 1.2% hits; also: % is scaled to controls: 0 for no effect and ±100 for the full control effect
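Fluorescent replication assay: 50 nM final substrate added after a 15 min room-temperature compound preincubation with 10 nM enzyme. Signal taken at 0 min and again at 10 min.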
POLK inh = DNA polymerase kappa (human) inhibition | Q9UBT6 | purified Pol kappa, fluorescent DNA synthesis assay, 10 min | Potency, µM (series often up to 107 µM), inactives show top-dose activity, negative = inhibition, most hits filed as inhibitors | 400,000 compounds, 0.53% hits | AID 588579; also: % is scaled to controls: 0 for no effect and ±100 for the full control effect
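Here, compound and 10 nM enzyme are combined for 15 min at room temperature; adding 50 nM substrate (final) starts DNA synthesis, tracked by fluorescence at 0 and 10 min against buffer-only wells.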
KAT2A inh = blocks human GCN5L2 histone acetyltransferase. GCN5L2 HAT assay, ThioGlo1 CoA-SH fluorescence. Potency, µM (series often up to 58.9 µM), for inactives: top-dose activity change, negative = inhibition, actives largely listed as inhibitors. 390,000 compounds, 0.21% hits. AID 504327; also: % is scaled to controls: 0 for no effect and ±100 for the full control effect
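Enzyme at 20nM final was mixed with library compounds for 15 min at room temperature. Peptide H3(1-25) at 75uM, acetyl-CoA at 70uM and ThioGlo1 at 50uM were then added. Plates were read immediately and after 20 min (Ex340nm/Em540nm).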
POLB inh = blocks human DNA polymerase beta activity. AID 485314. P06746. Potency, µM (highest dose often 114 µM), for inactives: top-dose activity change, negative = inhibition, hits mostly inhibitors. Pol beta primer extension/strand displacement, fluorescence kinetic. 340,000 compounds, 1.3% hits; also: % is scaled to controls: 0 for no effect and ±100 for the full control effect
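Preincubation: enzyme (10 nM) with compound, 15 min, RT. Reaction: substrate added to 50 nM final. Reads: 0 and 10 min. Analysis: normalized, Hill fit.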
Pol iota inh = blocks human DNA polymerase iota activity; Q9UNA4; Pol iota fluorescent replication assay, 10 min; Potency, µM (doses to about 115 µM), for inactives: top-dose activity, negative = inhibition, hits mostly inhibitors; 390,000 compounds, 1% hits
Target sequence (Q9UNA4 whole entry, looked up): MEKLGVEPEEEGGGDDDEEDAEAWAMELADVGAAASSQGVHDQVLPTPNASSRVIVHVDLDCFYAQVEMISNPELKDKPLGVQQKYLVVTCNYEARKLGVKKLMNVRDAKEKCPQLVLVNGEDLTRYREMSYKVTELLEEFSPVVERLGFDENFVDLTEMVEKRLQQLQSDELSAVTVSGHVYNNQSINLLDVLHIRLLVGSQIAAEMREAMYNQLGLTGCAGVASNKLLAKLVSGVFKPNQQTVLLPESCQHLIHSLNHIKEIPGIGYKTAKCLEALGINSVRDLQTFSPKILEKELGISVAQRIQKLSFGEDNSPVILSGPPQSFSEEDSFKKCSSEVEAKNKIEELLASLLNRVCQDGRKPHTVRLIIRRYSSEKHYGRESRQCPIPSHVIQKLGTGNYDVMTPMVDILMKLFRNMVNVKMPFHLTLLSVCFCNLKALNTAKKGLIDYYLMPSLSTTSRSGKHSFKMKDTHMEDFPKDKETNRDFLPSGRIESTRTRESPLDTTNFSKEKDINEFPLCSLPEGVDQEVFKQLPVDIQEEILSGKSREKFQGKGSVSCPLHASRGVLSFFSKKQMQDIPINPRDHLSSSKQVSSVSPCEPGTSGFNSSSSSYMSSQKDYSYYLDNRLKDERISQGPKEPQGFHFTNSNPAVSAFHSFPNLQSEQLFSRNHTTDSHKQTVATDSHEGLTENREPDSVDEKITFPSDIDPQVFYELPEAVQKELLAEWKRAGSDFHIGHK
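Pol iota at 10 nM preincubated 15 min with compounds at room temperature; reaction started with fluorescent substrate, 50 nM final. Fluorescence read kinetically at 0 and 10 min; buffer-only wells as negative control.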
Active calls of the source: *; ? = inconclusive; nt = no result given; ! = a repeat was not active; [ ] = another dose, or the depositor's remark. Calls follow the shape of the dose curve; as a rule, active = well fitted inhibition curve with a large enough effect; inconclusive = small, poorly fitted or top-dose-only effect, or another doubt; inactive = no such curve, though single readings can be large or run the other way. Potency is read from the fitted curve at half-maximal effect.

SMILES	GLS inh	POLH inh	POLK inh	KAT2A inh	POLB inh	Pol iota inh
COC(=O)c1ccc(Cl)cc1NC(=O)NCc1c(-n2cccc2)sc2c1CCCC2	0%	4%	-1%	-2%	20%	51%
Cc1ccc(-n2c(Cc3cccn3C)nnc2SCC(=O)Nc2ccc3c(c2)OCO3)cc1	7%	-9%	-3%	-2%	0%	2%
CC1CCC/C(=C\Nc2ccc(O)cc2)C1=O (stereo unspecified)	19%	-1%	-20%	-15%	7%	8.9µM*
Oc1ccc(/C=N/n2c(-c3ccccc3)n[nH]c2=S)cc1	16µM*	-25%	-2%	-13%	60%	4%
COC(=O)c1ccc(C2c3c(oc4ccc(C)cc4c3=O)C(=O)N2Cc2ccc3c(c2)OCO3)cc1 (stereo unspecified)	1%	-13%	-20%	-2%	2%	14%
C=CCn1c(O)c(CN2CCCCC2)c(C)c(C#N)c1=O	0%	-20%	-10%	-2%	10%	28µM*
CCN(C(=O)C(=O)c1c(C)[nH]c2ccccc12)c1ccccc1	nt	nt	6%	nt	nt	2%
O=C(Nc1ccc(C2=NCCN2)cc1)c1ccc(C(=O)Nc2ccc(C3=NCCN3)cc2)c([N+](=O)[O-])c1	-1%	?	45µM*	10%	2.2µM*	10µM*
OC1OC[C@H](O)[C@H](O)[C@H]1O (stereo partly specified)	nt	nt	14%[60.1 µM]	0%	nt	nt
COc1ccc2[nH]c3c4c(ccc3c2c1)C(=O)C=CC4=O	?	?	-24%	-1%	-5%	32µM*
CCC(C)NC(=O)CSC1=Nc2ccccc2C2=NC(CC(=O)NCc3ccc(F)cc3)C(=O)N12 (stereo unspecified)	10µM*	0%	-12%	-3%	14%	11%
CCC(C)C(N)C(=O)NC(CC(N)=O)C(=O)NC(CC(C)C)C(=O)NC(CCCCN)C(=O)NC(C)C(=O)NC(CC(C)C)C(=O)NC(C)C(=O)NC(C)C(=O)NC(CC(C)C)C(=O)NC(C)C(=O)NC(CCCCN)C(=O)NC(CCCCN)C(=O)NC(C(=O)NC(CC(C)C)C(N)=O)C(C)CC (stereo unspecified)	nt	nt	-8%[60.1 µM]	-15%	nt	nt
Cc1cccc(C2C3=C(Nc4[nH]n(-c5ccccc5)c(=O)c42)c2ccccc2C3=O)c1 (stereo unspecified)	?	13µM*	?	-21%	?	?
Nc1nc(N)nc(-c2cc(Cl)ccc2Cl)n1	5%	-2%	14%[60.1 µM]	-12%	nt	79µM*
CCCCCCCCCC[n+]1ccc(/C=C/c2c[nH]c3ccccc23)cc1	nt	nt	-7%	nt	nt	4%
Cn1c(=O)n(CCCc2ccccc2)c(=O)c2c1nc1n2CCN1c1ccc(F)cc1	-8%	-18%	-18%	-7%	?	19%
Cc1ccc(S(=O)(=O)n2ccc3c(OCCOCCSCC(NC(=O)OC(C)(C)C)C(=O)O)cccc32)cc1 (stereo unspecified)	-16%	?	?	-10%	71µM*	28µM*
CNC(=S)N/N=C/c1ccc(-c2cccc(C(=O)O)c2)o1	?	-10%	-24%	-4%	-13%	48%
O=C(O)c1ccccc1C(=O)Nc1n[nH]c(=S)s1	?	-12%	-26%	18µM*	22µM*	-6%
O=c1cc(-c2ccc(O)cc2)oc2cc(O)cc(O)c12	31%	?	20µM*!	-21%	-12%[57.1 µM]	?
Nc1c(O)cccc1C(=O)O	48%	-2%	?	nt	nt	40µM*
CCOc1cc(CNc2ccc(N3CCOCC3)cc2)cc(Br)c1OCC	13µM*	?	-11%	-11%	-9%	174%
CCCN1CNc2c(c(=O)[nH]c(=S)n2CCc2ccc(OC)cc2)C1	nt	nt	-1%	nt	nt	13%
O=C(COc1ccc(F)cc1)Nc1ccc(S(=O)(=O)N(Cc2ccccc2)c2ccccc2)cc1	4%	-18%	6%	-10%	0%	23%
CCC(C)[C@H](NC(=O)N1CC(=O)Nc2ccccc21)C(=O)N1CCC[C@H]1C(=O)O (stereo partly specified)	2%	-18%	11%	-5%	3%	79µM*
COc1ccccc1O	15%	-6%	14%	0%	-2%	-19%
CCc1cccc(CC)c1NC(=O)CCS(=O)(=O)c1ccc(Br)s1	0%	-12%	-4%	1%	20µM*	2%
